TexasRed autofl – compounds fluorescent in Texas Red spectral region; Compound fluorescence, Texas Red channel, 547/618 nm; hits give high values; max dye-equivalent concentration, M; 59,000 compounds, 0.06% hits; AID 587; in the data active = max dye-equivalent concentration above about 10 nM; inconclusive = between about 1.1 nM and that limit
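Compound titrations in 100 mM Tris pH 8.0 were incubated 15 min at room temperature and read at 547 nm excitation / 618 nm emission. Texas Red six-point standard curve on each plate converted fluorescence to dye-equivalent concentration.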
Fluorescein fluor – fluorescein region autofluorescence; Compound autofluorescence, 480/540 nm, fluorescein-equivalent; hits give high values; max fluorescein-equivalent concentration, M; 59,000 compounds, 0.91% hits; in the data active = max fluorescein-equivalent concentration above about 10 nM; inconclusive = between about 1.1 nM and that limit
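Read-out is intrinsic compound fluorescence at 480/540 nm (excitation/emission), expressed as dye-equivalent concentration using a fluorescein standard series run on every plate. Compounds sat 15 min at room temperature in 100 mM Tris, pH 8.0.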
Resorufin autofl – compound fluoresces in the resorufin spectral region. Compound fluorescence, resorufin region 547/598 nm, buffer; hits give high values. max dye-equivalent concentration, M. 59,000 compounds, 0.04% hits. AID 588
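Tris 100 mM pH 8.0; compound added, 15 min RT; CCD imager read, ex 547 nm/em 598 nm; signal normalized to resorufin standard curve (six concentrations per plate) as dye-equivalent concentration.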
Rhodamine fluor – compound autofluorescence in rhodamine spectral region; Rhodamine-region fluorescence, 547/598 nm, Tris buffer; hits give high values; 59,000 compounds, 0.05% hits; AID 594; max dye-equivalent concentration, M; in the data active = max dye-equivalent concentration above about 11 nM; inconclusive = between about 1.1 nM and that limit
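Intrinsic compound fluorescence, ex 547 / em 598 nm, CCD imager. Tris 100 mM pH 8.0; 15 min RT. Output = rhodamine dye-equivalent concentration at each compound concentration.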
A488 autofl – compound fluoresces in the A488 spectral region; compound autofluorescence, A488 spectral region, dye equivalency; Compound Type: qHTS ECL - MLSMR; max dye equivalency, M; 59,000 compounds, 0.1% hits
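Compound autofluorescence was read in 100 mM Tris pH 8.0 after 15 min at room temperature, ex 480 nm/em 540 nm. Intensities were converted to A488 dye-equivalent concentration using an on-plate six-point A488 standard curve.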
A647 fluor – compound fluoresces in the A647 spectral region. Compound fluorescence, A647 channel (570/671 nm), Tris buffer. max dye-equivalent concentration, M. 59,000 tested, under 10 active. AID 592
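Buffer was dispensed, compounds and Alexa 647 standards were pin-transferred, and plates sat 15 min at room temperature. Intensity at 570/671 nm was then converted to dye-equivalent concentration using the plate's A647 standard curve.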
Of the large screens only hits and unclear results are named; the others gave an inactive call. Only some compounds are listed: those with a hit (about 0.96% of all), similar ones and a draw of the others. Unless noted, the rule behind the calls is not given here.

COc1cccc(N2C(=O)C3CC=C(Cl)CC3C2=O)c1 (stereo not given)	Fluorescein fluor 1.5e-08M
O=C(NCc1ccc2[nH]c3c(c2c1)CCCC3)N1CCOCC1	Fluorescein fluor 1.5e-08M
COc1ccc(-c2coc3ccc(O[C@@H]4O[C@@H](COC(C)=O)[C@@H](OC(C)=O)[C@@H](OC(C)=O)[C@H]4OC(C)=O)c(OC(C)=O)c3c2=O)cc1	none
CCOC(=O)C(C(=O)OCC)c1cc(Br)c2noc3c2c1C(=O)c1ccccc1-3	Fluorescein fluor 2.6e-07M, A488 autofl 1.2e-08M
CCOC(=O)C1CCCN(c2nc3ccccc3nc2C(C#N)C(=O)NCc2ccccc2)C1 (stereo not given)	Fluorescein fluor 8.6e-07M, A488 autofl 5e-08M
N[C@@H](Cc1[nH]nc2ccccc12)C(=O)O	Fluorescein fluor 1.1e-08M
O=C1NC(=O)[C@@H]2C3c4ccccc4C=CN3[C@H](C(=O)c3cccs3)[C@H]12 (stereo not given in full)	Fluorescein fluor 2.4e-08M
Nc1nc(N)c2nc(CNc3ccc(C(=O)N[C@H](CCC(=O)O)C(=O)O)cc3)cnc2n1	Fluorescein fluor inconclusive
CCOC(=O)COn1c(=O)c(-c2cccs2)[n+]([O-])c2ccccc21	Fluorescein fluor 1.3e-08M
COc1ccc(C2C(C(C)=O)=C(C)N=c3s/c(=C/c4ccc5c(c4)OCO5)c(=O)n32)cc1 (stereo not given)	Fluorescein fluor 1.2e-08M
COCCn1c(=O)c(-c2cccs2)nc2cnc(Nc3ccccc3)nc21	Fluorescein fluor 2.7e-08M
CCN1C(=S)SC(=O)C1=C1C=C(C)OC(C)=C1	TexasRed autofl inconclusive, Fluorescein fluor 1.7e-07M, A488 autofl inconclusive
CN1CCN(Cc2nc3cccc4c3c([n+]2[O-])-c2ccccc2-4)CC1	Fluorescein fluor 1.4e-08M
COc1ccc(CCn2c(=N)c(C#N)cc3c(=O)n4ccccc4nc32)cc1	Fluorescein fluor 1.01e-08M
COc1cccc(NS(=O)(=O)c2ccc(S(=O)(=O)N3CCOCC3)cc2)c1	Fluorescein fluor 1.1e-08M
CCN1C(=S)SC(=O)C1=C1C=C(C)N(CCO)C(C)=C1	Fluorescein fluor inconclusive
C[C@H]1CS(=O)(=O)CCN1/N=C\c1ccc([N+](=O)[O-])o1	none
COc1ccc(-c2c3c(=O)n(C)c(=O)n(C)c3c3nnc4ccccc4n23)cc1	Fluorescein fluor 1.4e-08M
CNCC[C@H](Oc1ccccc1C)c1ccccc1	TexasRed autofl inconclusive
CCOc1cc(C2C(C#N)=C(N)OC(C)=C2C(C)=O)cc(Br)c1O (stereo not given)	Fluorescein fluor 1.9e-07M, A488 autofl 1.2e-08M
O=C1O/C(=C\Br)CC[C@@H]1c1cccc2ccccc12	Fluorescein fluor inconclusive
N[C@@H](CO)C(=O)NNCc1ccc(O)c(O)c1O	Fluorescein fluor inconclusive
Nc1ncn([C@@H]2O[C@@H](CO)[C@@H](O)[C@H]2O)c(=O)n1	none
O=C(NCc1ccccc1F)C1CCN(C(=O)NCc2ccccc2)CC1	none
COCCCNC(=O)C(C#N)c1nc2ccccc2nc1N1CCCC1 (stereo not given)	Fluorescein fluor 6.6e-08M, A488 autofl inconclusive
CCN1C(=S)SC(=O)C1=C1C=C(C)N(Cc2ccco2)C(C)=C1	TexasRed autofl inconclusive, Fluorescein fluor inconclusive
COc1cc(C2C3=C(CC(C)(C)CC3=O)Nc3c2c(=O)[nH]c(=O)n3Cc2ccccc2)ccc1O (stereo not given)	Fluorescein fluor inconclusive
NC[C@@H]1O[C@@H](O[C@H]2[C@@H](O)[C@H](O[C@@H]3[C@H](O)[C@H](N)C[C@H](N)[C@H]3O[C@@H]3O[C@@H](CO)[C@H](O)[C@H](O)[C@@H]3N)O[C@H]2CO)[C@H](N)[C@H](O)[C@@H]1O	TexasRed autofl inconclusive
N=c1c(S(=O)(=O)c2ccccc2)cc2c(=O)n3ccccc3nc2n1Cc1ccco1	Fluorescein fluor inconclusive
Cc1ccc(S(=O)(=O)N2CCC(C(=O)Nc3nnc(C4CCCC4)s3)CC2)cc1	Fluorescein fluor 1.2e-08M
COc1ccc([C@@H]2CC(=O)c3c(O)cc(O[C@@H]4O[C@@H](CO[C@@H]5O[C@@H](C)[C@@H](O)[C@@H](O)[C@H]5O)[C@@H](O)[C@@H](O)[C@H]4O)cc3O2)cc1O	Fluorescein fluor inconclusive
CCC[C@@H]1O[C@@H]2C[C@@H]3[C@@H]4CCC5=CC(=O)C=C[C@@]5(C)[C@H]4[C@H](O)C[C@@]3(C)[C@@]2(C(=O)CO)O1	TexasRed autofl inconclusive
CC(=O)c1c(O)c(C)c(O)c2c1OC1=CC(=O)[C@H](C(C)=O)C(=O)[C@]12C	none
C[C@H]1C[C@@H]2[C@H]3CCC4=CC(=O)C=C[C@@]4(C)[C@]3(Cl)[C@@H](Cl)C[C@]2(C)[C@]1(O)C(=O)COP(=O)(O)O	none
C=CCOn1c(=O)c(-c2cc3ccccc3o2)[n+]([O-])c2ccccc21	Fluorescein fluor 1.9e-08M
N#CC(C(=O)OC1CCCCC1)c1nc2ccccc2nc1N1CCCCC1 (stereo not given)	Fluorescein fluor 1.3e-08M
Cn1nc(-c2ccccc2)c2nc3ccccc3nc21	Fluorescein fluor 4.5e-07M, A488 autofl 2.7e-08M
COc1ncc2nc(-c3ccccc3)c(=O)n(C)c2n1	none
C=CCn1c(O)c(CN2CCOCC2)c(C)c(C#N)c1=O	TexasRed autofl inconclusive, Fluorescein fluor 1.3e-08M
CN1CCC2(CC1)C1CN(C)CC=C1C(C#N)=C(N)C2(C#N)C#N (stereo not given)	Fluorescein fluor 5.96e-08M, A488 autofl inconclusive
CC(=O)N1CCN(c2ccc(N=Cc3c(O)n(Cc4ccccc4)c(=O)[nH]c3=O)cc2)CC1	Fluorescein fluor 1.89e-08M
O=C1OC2(c3ccc(O)cc3Oc3cc(O)ccc32)c2c1c(-c1ccccc1)c(-c1ccccc1)c(-c1ccccc1)c2-c1ccccc1	Fluorescein fluor 4.8e-07M, Resorufin autofl inconclusive, Rhodamine fluor inconclusive, A488 autofl 2.3e-08M
CCCCCNC(=O)C(C#N)c1nc2ccccc2nc1N1CCCC1 (stereo not given)	Fluorescein fluor 5.5e-07M, A488 autofl 2.9e-08M
COC1=CC(=O)C[C@@H](C)[C@@]12Oc1c(Cl)c(OC)cc(OC)c1C2=O	none
CC(=O)N1CCN(C2=Nc3cccc4cccc2c34)CC1	Fluorescein fluor 2.71e-08M
Cc1cc(C)c2c(=O)[nH]c(=O)n(Cc3ccccc3)c2n1	Fluorescein fluor 1.3e-08M
COC(=O)c1ccc(C2/C(=C(/O)c3ccc(OC(C)C)cc3)C(=O)C(=O)N2c2cc(C)on2)cc1 (stereo not given)	TexasRed autofl inconclusive
CCCn1c(=NC(=O)c2ccco2)c(C(=O)OCC)cc2c(=O)n3ccccc3nc21	none
CCN(CC)CCCn1c(=S)[nH]c2ccccc2c1=O	none
COc1cccc(Nc2ncc3nc(-c4cn(C)c5ccccc45)c(=O)n(CCC#N)c3n2)c1	Fluorescein fluor 2.4e-08M
COc1ccc(C(=O)Nc2nc(-c3cccs3)cs2)cc1	Fluorescein fluor inconclusive
O=C(O)c1ccc2c3c(ncnc13)-c1ccccc1C2=O	TexasRed autofl inconclusive, Fluorescein fluor 1.35e-08M
Cc1cc(C)n(-c2nc3c(c(=O)[nH]c(=O)n3C)n2Cc2ccccc2)n1	Fluorescein fluor inconclusive
CCCCOC(=O)C(C#N)c1nc2ccccc2nc1N1CCOCC1 (stereo not given)	Fluorescein fluor 2.9e-08M, A488 autofl inconclusive
N#Cc1c(N)sc(=S)c2c1CCCCC2	Fluorescein fluor 3.35e-08M
Cc1cc(N=Cc2c(O)n(-c3ccc4c(c3)OCO4)c(=O)c3ccccc23)ccn1	TexasRed autofl inconclusive, Fluorescein fluor inconclusive
